Test systems include HCT-15 colon; HT29 colon; SNB-75 CNS; SNB-19 CNS; U251 CNS; PC-3 prostate; SK-MEL-5 melanoma; UACC-62 melanoma; LOX IMVI melanoma; SK-MEL-28 melanoma.
What all share (assay): NCI-60 one-dose screen, 48 h (100 = growth as untreated, 0 = no growth, -100 = all killed)
Common to all, as to details: 10 µM unless noted

The structures appear in SMILES notation. About 83,000 compounds went through this panel and 20% of them were active in at least one assay; those are over-represented in the sample as a whole.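 Compound tested at a single concentration for 48 hours in 96-well plates; a percent growth value below 10 was scored as active.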 Unmarked numbers belong to inactive results. Activity calls are given as the source filed them.

With `Brc1ccccc1Nc1ccc2nnc(-c3ccncc3)n2n1`, the growth with HCT-15 colon is 80.6%; with HT29 colon, 109%; in the test on SNB-75 CNS, 93.9%; in the test with SNB-19 CNS it was 100%; in the test with U251 CNS it was 102%; in the test with PC-3 prostate it was 102%. The growth in the test on SK-MEL-5 melanoma was 104%; in the test with UACC-62 melanoma, 108%; in the test on LOX IMVI melanoma, 92.5%.
`O=C1N/C(=C\c2ccccc2)c2ncccc21`: the growth in the test on HCT-15 colon was 101%; in the test on HT29 colon it was 113%; in the test on SNB-75 CNS it was 91.8%; with SNB-19 CNS, 104%; with U251 CNS, 104%; in the test on PC-3 prostate, 102%. Further, the growth is 105% in the test on SK-MEL-5 melanoma, 102% in the test with UACC-62 melanoma, 99.2% in the test on LOX IMVI melanoma and 119% in the test with SK-MEL-28 melanoma.
On to `OC[C@@H](O)[C@@H](O)CO`, for which the growth was 102% in the test on HCT-15 colon; 106% in the test with HT29 colon; 100% with SNB-75 CNS; 98.3% in the test on SNB-19 CNS; 98.7% in the test with U251 CNS; 97.2% in the test with PC-3 prostate. In addition, the growth in the test on SK-MEL-5 melanoma was 104%; in the test with UACC-62 melanoma, 98.3%; with LOX IMVI melanoma, 91.3%.
As to `NC1=NC(c2ccccc2OS(=O)(=O)c2ccc(Br)cc2)n2c(nc3ccccc32)N1` (stereo not drawn), the growth with HCT-15 colon was 102%; in the test with HT29 colon, 92.1%; in the test with SNB-75 CNS it was 80.2%; with SNB-19 CNS, 98.1%; with U251 CNS, 86.9%; with PC-3 prostate, 80.1%. In addition, the growth with SK-MEL-5 melanoma was 91%; with UACC-62 melanoma, 82.7%.
On to `COc1ccc(S(=O)(=O)ON=C2C=C(C)C(=O)C(C)=C2)cc1`, for which the growth with HCT-15 colon is 85.9%; with HT29 colon it was 93.3%; with SNB-75 CNS, 69.1%; in the test with SNB-19 CNS it was 113%; in the test on U251 CNS, 94.4%; in the test on PC-3 prostate, 86%. For the same molecule, the figures for the growth with SK-MEL-5 melanoma, in the test with UACC-62 melanoma and in the test with LOX IMVI melanoma were 98.2%, 91.2% and 62%, respectively.
With `COc1cc2oc(-c3ccc(O)cc3)cc(=O)c2c(O)c1I`, the growth in the test with HCT-15 colon is 100%; with HT29 colon, 107%; in the test with SNB-75 CNS it was 99%; in the test with SNB-19 CNS, 95.9%; in the test with U251 CNS, 97%; in the test with PC-3 prostate it was 97.5%. In addition, the growth is 101% with SK-MEL-5 melanoma, 102% with UACC-62 melanoma, 107% in the test on LOX IMVI melanoma and 108% in the test with SK-MEL-28 melanoma.
In the case of `Clc1ccc2c(c1)C[C@H]1C[C@@H](c3cccs3)N2O1`, the growth was 97.2% in the test on HCT-15 colon; 111% with HT29 colon; 101% in the test on SNB-75 CNS; 114% in the test with SNB-19 CNS; 93.7% with U251 CNS; 91.6% in the test with PC-3 prostate. Further, the growth in the test on SK-MEL-5 melanoma was 99.5%; in the test on UACC-62 melanoma it was 105%; in the test on LOX IMVI melanoma, 93.2%; with SK-MEL-28 melanoma, 110%.
On to `O=C(N/N=C/c1ccc(F)cc1)c1[nH]c2ccc(I)cc2c1-c1ccccc1`, for which the growth with HCT-15 colon is 18.7%; in the test on HT29 colon, 12.5%; in the test on SNB-75 CNS it was 51.7%; in the test with SNB-19 CNS, 12%; in the test with U251 CNS it was 20.4%; in the test on PC-3 prostate it was 20.6%. The growth is -30% (active) in the test on SK-MEL-5 melanoma, 35.2% with UACC-62 melanoma, 25.8% with LOX IMVI melanoma and 67.9% with SK-MEL-28 melanoma.
As to `COc1cc(-c2nc(SC(C)C)nc(Nc3cccc(C)c3)c2C#N)cc(OC)c1OC`, the growth in the test on HCT-15 colon is 103%; in the test on HT29 colon, 98.7%; in the test with SNB-75 CNS, 109%; with SNB-19 CNS, 103%; in the test on U251 CNS, 106%; in the test with PC-3 prostate, 98.6%. In addition, the growth in the test with SK-MEL-5 melanoma was 102%; in the test with UACC-62 melanoma, 95.2%; in the test on LOX IMVI melanoma, 97.2%.
`O=C1c2ccccc2-c2nnc(-c3ccc(Br)cc3)cc21`: the growth with HCT-15 colon was 59.8%; in the test on HT29 colon, 82.5%; in the test on SNB-75 CNS, 36.9%; with SNB-19 CNS, 87.1%; with U251 CNS, 28.8%; in the test on PC-3 prostate it was 51.3%. The growth in the test on SK-MEL-5 melanoma was 51.1%; in the test on UACC-62 melanoma, 16%; in the test on LOX IMVI melanoma, 1.78% (active); in the test with SK-MEL-28 melanoma, 13.8%.
On to `COc1cc(CNCCCN2C(=O)c3ccc4c5c(ccc(c35)C2=O)C(=O)N(CCCNCc2cc(OC)c(OC)c(OC)c2)C4=O)cc(OC)c1OC`, for which the growth with HCT-15 colon was -29.4% (active); with HT29 colon, -47.6% (active); in the test on SNB-75 CNS it was -97.2% (active); in the test with SNB-19 CNS, -92.3% (active); with U251 CNS, -74.5% (active); in the test on PC-3 prostate it was -54.8% (active). Further, the growth was -99.7% (active) in the test with SK-MEL-5 melanoma, -90.2% (active) with UACC-62 melanoma and -85.6% (active) with LOX IMVI melanoma.
Take `Nc1cccc2c(=S)c3ccccc3[nH]c12`: the growth is 95.4% with HCT-15 colon; 117% in the test on HT29 colon; 94.6% in the test with SNB-75 CNS; 89.8% in the test with SNB-19 CNS; 104% with U251 CNS; 82.5% in the test with PC-3 prostate. Also, the growth was 91.4% with SK-MEL-5 melanoma, 87.6% in the test on UACC-62 melanoma, 88.5% with LOX IMVI melanoma and 114% with SK-MEL-28 melanoma.
Regarding `Cc1nn2c(-c3nc4ccc(Cl)cc4[nH]3)c(-c3ccc(F)cc3)nc2s1`, the growth in the test with HCT-15 colon is 76.4%; in the test on HT29 colon, 94.4%; in the test on SNB-75 CNS, 86.3%; with SNB-19 CNS it was 112%; with U251 CNS, 97.6%; in the test on PC-3 prostate, 78.6%. For the same molecule, the growth in the test with SK-MEL-5 melanoma was 90.9%; with UACC-62 melanoma, 91.6%; in the test on LOX IMVI melanoma, 91.1%; in the test with SK-MEL-28 melanoma it was 93.8%.
With `O=C(C[Si](CC(=O)c1cccc(C(F)(F)F)c1)CC(=O)c1cccc(C(F)(F)F)c1)c1cccc(C(F)(F)F)c1`, the growth in the test with HCT-15 colon is 99.1%; with HT29 colon, 62.8%; with SNB-75 CNS, 90.8%; in the test on SNB-19 CNS, 101%; in the test on U251 CNS, 51.6%; in the test with PC-3 prostate it was -14.7% (active). Also, the growth was 99.8% with SK-MEL-5 melanoma, 66.7% with UACC-62 melanoma, 73.2% in the test with LOX IMVI melanoma and 98.6% with SK-MEL-28 melanoma.

(Values after PubChem BioAssay (NCI).)
